LEDGF integ inh = blocks HIV-1 LEDGF/p75-dependent DNA integration; TR-FRET IN-LEDGF/p75 DNA integration, Eu/Cy5; inhibition, % at 3.7 µM; actives 0.64% (n = 370,000);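 active = inhibition above the screen-wide mean plus 3 SD, cut at about 13% in these data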;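 also: signal is the Cy5 over europium emission ratio at 671 and 618 nm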
MBD2 inh = MBD2-methylated oligo binding inhibition. AID 686964. Q9UBB5. TR-FRET, MBD2 binding to methylated oligonucleotide. actives 0.31% (n = 370,000). inhibition, % at 4.4 µM; in the data active = inhibition above about 13%
UHRF1 binding = UHRF1 methyl-DNA binding inhibition; Q96T88; UHRF1 binding to methylated oligo, TR-FRET; inhibition, % at 4.4 µM; actives 0.75% (n = 370,000); AID 687016; in the data active = inhibition above about 21%;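 also: UHRF1 SRA domain binding a hemimethylated CpG hairpin DNA probe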
Neddylation inh = blocks human cullin neddylation; P61081+Q13564; TR-FRET cullin neddylation, biochemical; calls only at 25 µM; actives 0.58% (n = 360,000); AID 651699; in the data active = inhibition above about 36%
Target sequence (P61081 whole entry, looked up): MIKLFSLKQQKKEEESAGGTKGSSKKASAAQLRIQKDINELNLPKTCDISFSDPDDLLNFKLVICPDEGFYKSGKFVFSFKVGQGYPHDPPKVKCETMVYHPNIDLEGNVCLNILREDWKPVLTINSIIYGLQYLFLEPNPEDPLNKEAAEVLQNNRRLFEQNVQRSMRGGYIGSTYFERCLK
Target sequence (Q13564 whole entry, looked up): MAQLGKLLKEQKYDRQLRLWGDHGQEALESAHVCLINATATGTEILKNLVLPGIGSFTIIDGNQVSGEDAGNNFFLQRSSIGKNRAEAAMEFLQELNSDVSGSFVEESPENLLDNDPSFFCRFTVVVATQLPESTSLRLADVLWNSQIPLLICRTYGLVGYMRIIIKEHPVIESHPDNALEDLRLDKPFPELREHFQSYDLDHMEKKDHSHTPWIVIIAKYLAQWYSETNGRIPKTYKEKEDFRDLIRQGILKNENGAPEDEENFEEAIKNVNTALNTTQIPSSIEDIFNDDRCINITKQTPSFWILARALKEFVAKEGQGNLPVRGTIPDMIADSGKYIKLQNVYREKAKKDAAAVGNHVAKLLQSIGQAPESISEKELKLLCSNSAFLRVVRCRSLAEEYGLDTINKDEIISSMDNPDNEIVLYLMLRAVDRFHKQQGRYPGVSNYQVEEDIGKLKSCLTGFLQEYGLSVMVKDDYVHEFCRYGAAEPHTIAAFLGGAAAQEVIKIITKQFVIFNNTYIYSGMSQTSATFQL
KLK7 zymogen act = proKLK7 (human) activation, primary screen | purified proKLK7, EDANS-DABCYL substrate fluorescence; 100% is mature enzyme control, 0% vehicle | activation, % at 7 µM | actives 0.9% (n = 370,000) | AID 652039;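 active = activation above the mean of all tested compounds plus 3 SD, computed per campaign excluding outliers beyond control limits, cut at about 13% in these data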
Rin1-Abl PPI inh = blocks binding of human Rin1 to Abl; inhibition, % at 7.35 µM; actives 0.4% (n = 360,000); AID 588664; TR-FRET Rin1/Abl binding, biochemical; P00519+Q13671; in the data active = inhibition above about 5%, passing the limit was not always enough
IN multimer up = HIV-1 integrase multimerization activation, counter-screen; shares compounds with LEDGF integ inh; TR-FRET HIV-1 integrase multimerization, biochemical; activation, % at 7.7 µM; actives 17% (n = 2,000); in the data active = activation above about 8.9%
TR-FRET interf = optically interferes with TR-FRET readout in LEDGF counter-screen; shares compounds with LEDGF integ inh; TR-FRET optical interference counterscreen, HIV-1 IN multimerization; inhibition, % at 7.7 µM; 2,000 tested, under 10 active;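 active = inhibition above the mean over all tested compounds plus 3 SD, which no compound reached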
IN-LEDGF confirm = confirmation of HIV-1 LEDGF/p75-dependent integration inhibitors | inhibition, % at 3.7 µM | TR-FRET LEDGF/p75-dependent HIV-1 integration, biochemical | AID 1053136 | actives 36% (n = 2,000) | shares compounds with LEDGF integ inh; in the data active = inhibition above about 14%
A number is an active result; . = inactive; / = no result shown. This is a sample that favours compounds with a hit; in the whole collection about 3.1% have one here.

SMILES	LEDGF integ inh	MBD2 inh	UHRF1 binding	Neddylation inh	KLK7 zymogen act	Rin1-Abl PPI inh	IN multimer up	TR-FRET interf	IN-LEDGF confirm
CC(C)CN(C(=O)C(c1ccccc1)c1ccccc1)c1c(N)n(CC(C)C)c(=O)[nH]c1=O	.	.	.	.	.	.	/	/	/
CC1=NN(c2ccccc2)C(=O)/C1=C\c1sccc1C	.	.	.	.	.	.	/	/	/
CCN(CC)c1ccc(-c2nn3c(-c4cccnc4)nnc3s2)cc1	.	.	.	/	.	.	/	/	/
Cc1ccccc1C(=O)c1c[nH]c(C(=O)NCCc2ccccn2)c1	22	.	.	.	.	.	.	.	.
C=CCn1c(SCC(=O)c2ccc(O)c(O)c2)nnc1-c1cccnc1	16	.	25	.	.	.	45	.	60
COc1ccc(C[C@](C)(N)C(=O)O)cc1OC	.	.	.	.	.	.	/	/	/
CC(=O)Nc1ccc2c(COC(=O)CC3Sc4ccccc4NC3=O)cc(=O)oc2c1 (configuration not stated)	14	.	.	.	.	.	21	.	14
O=C1NC[C@H](CCCCN2C[C@H](Cc3ccccc3)N(Cc3ccccc3)C(=O)C2=O)N(CCc2ccccc2)C1=O	.	.	.	.	.	/	/	/	/
O=C1C=C(NCCc2cc(Br)c(O)c(Br)c2)C(=O)c2ncccc21	28	.	.	.	.	.	16	.	75
Cn1c(=O)c2c(nc(NN=C3CCCC3)n2C)n(C)c1=O	19	.	.	.	.	.	.	.	.
COc1ccc(-c2nnc(SCC(=O)N/N=C(\C)c3ccc(-c4ccccc4)cc3)n2-c2ccc(C)cc2)cc1	.	.	.	/	.	/	/	/	/
COc1cc(C(=O)OC2CCCCC2=O)cc(OC)c1C (configuration not stated)	.	.	23	.	.	.	/	/	/
COc1ccc(N(CC(=O)Nc2cccc(N(C)S(C)(=O)=O)c2)S(=O)(=O)c2ccccc2)cc1Cl	44	.	.	.	.	.	.	.	.
CCOc1nc(Nc2ccccc2)nc(OCC)n1	24	.	.	.	.	.	.	.	.
C[C@](N)(Cc1ccc(O)c(O)c1)C(=O)O	60	.	40	.	.	.	.	.	.
c1cn2cc(-c3ccc(CN4CCOCC4)cc3)ccc2n1	89	.	.	.	.	.	.	.	.
CSCCC(NC(=O)c1cccc(C)c1)C(=O)Nc1sccc1C(N)=O (configuration not stated)	.	.	.	.	.	.	/	/	/
CN(CC(=O)Nc1c(Cl)cccc1Cl)C(=O)c1cccc(-n2cccc2)c1	.	.	23	.	.	.	/	/	/
CCc1nc(NCc2cccs2)c2nnn(Cc3ccccc3)c2n1	16	.	.	.	.	.	.	.	.
COc1ccc(-n2c(C)cc(/C=C/c3nc(O)c([N+](=O)[O-])c(=O)[nH]3)c2C)cc1	.	.	.	.	.	.	/	/	/
COc1ccc(S(=O)(=O)Nc2ccc(O)c(Sc3ncn[nH]3)c2)cc1	.	.	.	.	.	.	/	/	/
OCc1ccc(-c2ccc3nccn3c2)cc1	.	.	.	.	.	.	/	/	/
Cn1c2ccc(F)cc2c2ncn(CCN3CCOCC3)c(=O)c21	.	.	.	.	.	.	/	/	/
O=S(CC(O)c1ccccc1)c1ccccc1 (configuration not stated)	.	.	.	.	.	.	/	/	/
CCCCCC(=O)NC(=S)Nc1ccccc1C(=O)OC	.	.	24	.	.	.	/	/	/
SMILES	LEDGF integ inh	MBD2 inh	UHRF1 binding	Neddylation inh	KLK7 zymogen act	Rin1-Abl PPI inh	IN multimer up	TR-FRET interf	IN-LEDGF confirm
c1cc2c(cc1CNc1ccc(N3CCOCC3)cc1)OCO2	16	.	.	.	.	.	.	.	.
CSc1nc2c(c(C(F)(F)F)n1)CC(C)CC2 (configuration not stated)	.	.	.	.	.	.	/	/	/
Cc1cc(=O)c2c(o1)C(=O)c1occc1C2=O	51	.	40	.	.	.	35	.	56
O=C1CSC(c2ccc(Cl)c(Cl)c2)N1c1nccs1 (configuration not stated)	18	.	.	.	.	.	.	.	.
COc1ccc(CCNC(=O)CSc2nc(O)cc(=O)[nH]2)cc1OC	.	.	.	.	.	.	/	/	/
CCNc1nc(NCC)nc(N/N=C/c2ccccc2)n1	.	.	.	.	.	.	/	/	/
Cc1c(C)c2c(OCC(=O)NC3CC3)cc3c(c2oc1=O)CCC(C)(C)O3	.	.	.	/	.	.	/	/	/
CC(/C=N/NC(=O)Cc1cccn1C)=C\c1ccco1	37	.	21	.	.	.	.	.	.
CCOC(=O)NNC1CC(=O)N(c2ccccc2)C1=O (configuration not stated)	18	.	.	.	.	.	.	.	.
CCOc1ccc(NC(=S)Nc2cc(OC)c(Cl)cc2OC)cc1	.	.	.	.	.	.	/	/	/
O=C(NC(Cc1ccccc1)C(=O)O)/C(=C/c1ccc(Cl)cc1)NC(=O)c1ccccc1 (configuration not stated)	20	.	.	.	.	.	.	.	15
CC1=NN(c2ccccc2)C(=O)C1/C=C1/NC(=S)NC1=O (configuration not stated)	.	.	.	.	.	.	/	/	/
COc1ccc(NC(=S)Nc2ccc3nsnc3c2)cc1	52	.	.	.	.	.	16	.	74
Cc1nn(C)c(-c2n[nH]c(=S)n2Cc2ccco2)c1Cl	20	.	.	.	.	.	.	.	.
CC1(C)Cc2ccccc2-c2nnc(-c3ccccn3)n21	.	.	.	.	.	.	/	/	/
c1cc(CNc2ccc(N3CCOCC3)cc2)ccn1	16	.	.	.	.	.	.	.	.
CCn1ncc(NC(=S)Nc2ccc(OC)c(OC)c2)c1C(N)=O	14	.	.	.	.	.	.	.	.
N#Cc1ccsc1NC(=O)CN1CCN(S(=O)(=O)c2ccccc2C(F)(F)F)CC1	79	.	.	.	.	.	.	.	.
COc1ccc(OC)c(N(CC(=O)N2CCCC2)S(C)(=O)=O)c1	.	.	.	.	.	.	/	/	/
Cc1ccn(CCC(=O)N2CCCC(N3CCN(c4ccccc4C)CC3)C2)n1 (configuration not stated)	58	.	.	.	.	.	.	.	.
CCOC(=O)c1sc(NC(=O)C2CC(=O)N(c3ccccc3OC)C2)nc1C (configuration not stated)	.	.	.	.	.	.	/	/	/

Source: PubChem BioAssay (several laboratories)
